Screening results (PubChem)
Pf growth 48h = P. falciparum growth inhibition at 48 hours (one generation). AID 504832. Potency, µM (titrated, usually from 28.7 µM), inactives show top-dose activity change, negative = inhibition, hits mostly inhibitors. P. falciparum luciferase growth in erythrocytes, 48 h. hit rate 5.9% among 310,000
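Luciferase-expressing P. falciparum in infected erythrocytes (2% hematocrit, 0.1% parasitemia final) in RPMI 1640/0.5% Albumax were exposed to compound for 48 hours at 37 C, 5% CO2; growth read as luminescence.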
VACV mCherry inh = vaccinia inhibition (mCherry reporter); Vaccinia virus mCherry reporter infection, fluorescence; Potency, µM (series often up to 36.5 µM), for inactives: at the highest dose activity change, negative = inhibition, actives largely listed as inhibitors; hit rate 0.63% among 310,000; calls by dose curve; tested in A549 cells; further: nearly all actives have a fitted effect of over 35% in size
VACV Venus inh = vaccinia inhibition (Venus reporter). Potency, µM (titrated, usually from 36.5 µM), without a hit: at the highest dose activity change, negative = inhibition, most hits filed as inhibitors. AID 720580. Vaccinia virus Venus reporter expression, fluorescence. hit rate 0.46% among 330,000; calls by dose curve; tested in A549 cells; further: nearly all actives have a fitted effect of over 30% in size
AMA1-RON2 inh = inhibitors of Plasmodium falciparum AMA1-RON2 interaction. AlphaScreen AMA1-biotinylated RON2 peptide binding. hit rate 0.2% among 360,000. Potency, µM (series often up to 58.2 µM), without a hit: top-dose activity change, negative = inhibition, usual class: inhibitors;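 further: 0% = vehicle wells and -100% = peptide control; nearly all actives have a fitted effect of over 45% in size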
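AMA1 (3D7) with his tag at 25 nM final met compounds first, then biotinylated RON2 peptide at 25 nM; detection used donor plus acceptor beads, 10 µg/mL apiece, read by AlphaScreen after 30 min at room temperature.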
Pf growth 96h = P. falciparum growth inhibition at 96 hours. Potency, µM (highest dose often 28.7 µM), inactives show top-dose activity change, negative = inhibition, hits mostly inhibitors. hit rate 6.9% among 320,000. P. falciparum luciferase reporter growth, 96 h
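Cell-based qHTS: luciferase-tagged P. falciparum in erythrocytes (2% hematocrit, 0.05% parasitemia final) incubated with compounds for 96 hours, 37 C, 5% CO2; luciferase detection reagent then added and luminescence measured.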
* hit, by the source's call; i = inactive; ? = inconclusive; . = no result given; [ ] = remark or other dose. Hits are enriched below; roughly 8.7% of the tested compounds scored in any of these assays. Unless noted, the call rests on the fitted dose curve; in most records, active means well fitted curve in the direction sought with a large enough effect; inconclusive means small, poorly fitted or top-dose-only effect, or another doubt; inactive means no such curve, though single readings can be large; an effect the other way counts as inactive or inconclusive. Unless noted, on the % scale 0 is the no-effect control and ±100 the full control effect; potency means the concentration at half of the fitted maximal effect.

SMILES | Pf growth 48h | VACV mCherry inh | VACV Venus inh | AMA1-RON2 inh | Pf growth 96h
O=S(=O)(Nc1ccc(O)cc1)c1cccc2cccnc12 | . | 3.7% | -6.0% | -1.9% | 6.6%
Cc1cc(N)c(NC2=CC(=O)CC(C)(C)C2)cc1C | -3.6% | -18.9% | -12.4% | 88.4% | 10.4µM*
CC1C(=O)N2CCCc3cc(S(=O)(=O)N4CCN(c5ccccc5F)CC4)cc1c32 (configuration not stated) | 11.7µM* | . | . | 9.8% | 20.3%
CC(O)(COc1ccccc1)c1ccc2c(c1)CN(Cc1ccc3nsnc3c1)CCO2 (configuration not stated) | . | -11.6% | 5.6% | . | .
O=C(O)[C@H](O)[C@@H](O)[C@H](O)[C@H](O)CO | -7.5% | . | . | . | -4.5%
CCOc1ccc(CCNC(=O)C2Cc3ccccc3N2C(=O)CC)cc1 (configuration not stated) | . | -2.0% | -2.9% | . | .
COC(=O)C1=C(c2ccc(OC(F)(F)F)cc2)C[C@@H]2CC[C@H]1N2C(=O)NCc1cc(C)oc1C(F)(F)F | 11.7µM* | ? | ? | -5.3% | 8.28µM*
Cc1ncc(C23CC4CC(CC(C4)C2)C3)[nH]1 | -16.5% | . | . | 12.1% | 39.1%
CN1CCN(c2ccc([N+](=O)[O-])c(NCc3ccco3)c2)CC1 | -8.3% | i | -13.4% | -5.2% | ?
Oc1ccc(-c2cnccn2)cc1CN1CCN(C2CCCCC2)CC1 | . | -8.8% | 5.0% | . | .
Cc1c(-c2ccco2)[n+](=O)c2c(n1[O-])CCC2 | 18.2% | i | -19.3% | 8.7% | 14.7µM*
Cc1ccc(NC(=O)c2cc(S(=O)(=O)N3CCC(C)CC3)cn2C)cc1Cl | . | -16.6% | -11.7% | . | .
N#CCC(=O)Nc1ccc(C(=O)OCC(=O)C23CC4CC(CC(C4)C2)C3)cc1 | 13.1µM* | -3.2% | -18.4% | 0.2% | ?
Cc1ccc(Cl)cc1N1CCN(CCCNC(=O)c2nnc(Cc3cccc(Cl)c3)o2)CC1 | . | -26.9%[7.34 µM] | -21.1%[7.34 µM] | . | .
c1ccc(OCc2noc(CN3CC[C@@H]4CCCC[C@H]4C3)n2)cc1 | 17.7% | . | . | 9.5% | 13.1µM*
COc1ccc(OC)c(CCNC(=O)c2ccc3c(c2)N(Cc2ccccc2)CCS3)c1 | ? | -16.6% | -13.9% | -5.0% | 13.1µM*
O=C1CC(c2ccc(Cl)c([N+](=O)[O-])c2)c2ccc3ccccc3c2N1 (configuration not stated) | ? | 11.2µM* | ? | 0.1% | 0.0%
O=C(C[n+]1cnn(CC(=O)c2ccc(Cl)cc2Cl)c1)c1ccc([N+](=O)[O-])cc1 | 3.7µM* | -28.7% | -16.0% | 4.6% | ?
CC(NC(=O)/C=C/c1ccco1)c1nc2ccccc2n1Cc1ccccc1F (configuration not stated) | ? | 0.6% | ? | 0.0% | 10.4µM*
CCc1c(C)nc2cc(-c3ccccc3)[nH]n2c1=O | ? | -25.3% | -11.2% | -2.9% | ?
COC(=O)c1ccc(C2C(C#N)=C(N)Oc3cc(N)ccc32)cc1 (configuration not stated) | -21.0% | -19.3% | -16.3% | -1.1% | 11.7µM*
O=C1CN(C(=O)c2c(F)cccc2Cl)C(c2ccc(F)cc2)c2cc(Br)ccc2N1 (configuration not stated) | . | -7.6% | -6.3% | . | .
NC(=S)NN=C1CCCCCCCCC1 | . | 20µM* | ? | 17.0% | .
CC(Oc1ccc(Cl)cc1)C(=O)Nc1nccs1 (configuration not stated) | 4.15µM* | . | . | 5.0% | .
Cc1ccc(-n2nnnc2SCC(=O)NCCc2ccccc2)cc1C | . | i | -7.6% | . | .
SMILES | Pf growth 48h | VACV mCherry inh | VACV Venus inh | AMA1-RON2 inh | Pf growth 96h
CC(C)(C)NC(=S)N/N=C/c1cc(Br)c(O)c(Br)c1 | ? | . | . | 69.6% | 7.38µM*
NS(=O)(=O)c1ccc(CCNC(=O)c2ccc3nc(CCc4ccccc4)oc3c2)cc1 | . | -4.6% | -5.9% | . | .
CC(C)=CCCC1(C)C=Cc2c(O)c3c(c(CC=C(C)C)c2O1)OC12C(=CC4CC1C(C)(C)OC2(C/C=C(/C)C(=O)O)C4O)C3=O (configuration not stated) | . | 12.6µM* | 11.2µM* | . | .
Cn1c(COc2cccc3cccnc23)nnc1SCC(=O)O | 48.0% | . | . | 5.3% | 10.4µM*
COC(=O)/C(C#N)=C/c1c(N2CCN(Cc3ccc4c(c3)OCO4)CC2)nc2c(C)cccn2c1=O | ? | i | -5.1% | -2.7% | ?
CCc1ccc(CNC(=O)c2cnc3sc4cc(OC)ccc4n3c2=O)cc1 | . | -6.2% | -10.5% | . | .
COc1cc(Cl)c(C)cc1NC(=O)CC1Oc2ccccc2NC1=O (configuration not stated) | . | i | -21.0% | . | .
COC(=O)C1=C(c2ccc(-c3ccccc3)c(F)c2)C[C@@H]2CC[C@H]1N2C(=O)NCCOc1ccc(OC)cc1 | 7.38µM* | ? | -28.0% | -25.8% | ?
COC(=O)c1cc2oc3ccccc3c2n1CC(=O)Nc1ccc(N(C)C)cc1 | . | -2.8% | 1.2% | . | .
COc1ccccc1N1CCN(C(=O)c2oc3ccccc3c2N)CC1 | . | -12.8% | -3.2% | . | .
CCO[C@@H]1OC(C(=O)N2CCN(Cc3ccc4c(c3)OCO4)CC2)=C[C@H](c2csc3ccccc23)[C@H]1CCCO | ? | -21.1% | -23.9% | -28.6% | 2.08µM*
COc1ccc(C(CNC(=O)c2oc3ccc(Cl)cc3c2C)N2CCCCC2)cc1 (configuration not stated) | ? | -24.1% | -21.9% | 10.8% | ?
CCCSc1ncc(Cl)c(C(=O)N2CCN(c3ccc(OC)cc3)CC2)n1 | . | -19.5% | -22.1% | . | .
CCOC(=O)N1CCC(NC(=O)c2ccc3c(c2)N(C)CCS3)CC1 | 11.7µM* | -0.5% | -7.0% | 0.4% | ?
CCn1ncc(CNC(=O)CCCSc2nc(-c3ccco3)cc(C(F)(F)F)n2)c1C | 11.7µM* | . | ? | -3.3% | ?
COc1ccc(C2(CNC(=O)/C=C\c3ccco3)CCCC2)cc1OC | 11.7µM* | . | . | 7.7% | ?
C=Cn1cc[n+](CC(=O)c2ccc(Br)cc2)c1 | ? | . | . | -2.9% | 6.57µM*
OC(COc1ccc(CNCc2cccnc2)cc1)CN1CCc2ccccc2C1 (configuration not stated) | ? | -14.0% | -10.1% | 12.1% | 18.3%
CCOc1ccc(NC(=O)CCc2c(C)nc3cc(-c4ccc(Cl)cc4)nn3c2C)cc1 | . | -3.0%[7.34 µM] | -8.8%[7.34 µM] | . | .
CCOc1ccc2nc(NC(=O)COc3ccc(N(C)S(=O)(=O)c4ccc(C)cc4)cc3)sc2c1 | 2.33µM* | -4.4% | -3.5% | 0.0% | ?
COc1ccc(C(C)N2CC34C=CC(O3)C(C(=O)OCC(C)C)C4C2=O)cc1 (configuration not stated) | 9.2% | . | . | . | 14.7µM*
CN(C)c1cc(N2CCOCC2)nc(C#N)n1 | . | -22.0% | -14.3% | . | .
CCc1ccc(NCc2cc3cc4c(cc3n(CC(=O)Nc3ccccc3C)c2=O)OCCO4)cc1 | . | -9.8% | -13.4% | . | .
Cc1ccc(S(=O)(=O)n2ccc3c(OCCOCCSCC(NC(=O)OC(C)(C)C)C(=O)O)cccc32)cc1 (configuration not stated) | ? | -17.0% | -17.6% | -2.0% | 9.28µM*
CN(C)CC1CSCCC1(O)c1ccccc1Cl (configuration not stated) | ? | -14.4% | -7.1% | 6.0% | -61.7%
CC1=C(C(=O)NCc2ccc(Cl)cc2)C2(CCCCCC2)OC1=O | . | i | -14.3% | . | .
COc1ccc(CNCCc2c[nH]c3ccccc23)c(OC)c1C | ? | -10.2% | -14.5% | ? | 2.94µM*
CCCCCc1cc(=O)oc2c(C(CCN3CCCC3)c3ccc(N(C)C)cc3)c(OC)cc(OC)c12 (configuration not stated) | ? | ? | ? | 8.91µM* | 9.28µM*
